Compounds without any hit were thinned out: in the full panel of roughly 83,000, 20% have a hit.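 Interpretation: 100, growth as untreated; towards 0, rising growth inhibition; 0, no net growth; 0 to -100, cell death. Compounds scoring below 10 were considered active.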 Unmarked numbers belong to inactive results. Calls of active or inactive are those of the source.

Experiment in all cases: NCI-60 one-dose screen, 48 h (100 = growth as untreated, 0 = no growth, -100 = all killed)
Holding throughout (conditions): 10 µM unless noted

For test [1], the system named is DU-145 prostate.
Test [2] deals with K-562 leukemia.
Test [3] relates to MALME-3M melanoma.
Test [4] deals with MDA-MB-231 breast.
The subject of test [5] is RXF 393 renal.
Test [6] relates to SF-268 CNS.
Test [7] deals with SF-295 CNS.
For test [8], the system named is SF-539 CNS.
Test [9] relates to UACC-257 melanoma.
Test [10] deals with M14 melanoma.
Test [11] has as its system HCT-15 colon.
Test [12] has as its system HT29 colon.
Test [13] deals with SNB-75 CNS.
Test [14] concerns SNB-19 CNS.
The subject of test [15] is U251 CNS.
Test [16] concerns PC-3 prostate.
The subject of test [17] is SK-MEL-5 melanoma.
Test [18] deals with UACC-62 melanoma.
For test [19], the system named is LOX IMVI melanoma.
In test [20] the test system is SK-MEL-28 melanoma.

Consider `CCCCCOc1ccc(C(=O)/C(Br)=C/C(=O)O)cc1`, for which the growth in test [1] is 106%; in test [2], 60.1%; in test [3], 130%; in test [4], 109%; in [5] it was 95.2%; in [6], 97.5%. Moreover, the growth in test [7] was 112%; in [8], 100%; in test [9], 106%; in test [10] it was 56.8%; in test [11], 89.1%; in test [12], 105%. In addition, the growth in [13] is 73.8%; in test [14], 98.8%; in [15] it was 86.7%; in test [16], 99.6%; in test [17], 104%; in test [18], 90.9%. Further, the results for the growth in [19] and in [20] were 86.4% and 87.4%, respectively.
Turning to `CCOC(=O)c1cc(C(=O)c2cc(OC)c(OC)c(OC)c2)n2ccc(-c3ccncc3)cc12`, the growth in test [1] was 103%; in test [2] it was 98.7%; in test [3] it was 87.5%; in [4] it was 70.2%; in test [5] it was 95.3%; in [6], 96.4%. Further, the growth in test [7] is 113%; in test [8], 93.9%; in [9] it was 80.8%; in test [10], 101%; in [11] it was 99.4%; in test [12], 91.5%. Also, the growth in test [13] is 88.8%; in test [14], 94.4%; in test [15] it was 93.2%; in test [16], 75.2%; in test [17], 82.8%; in test [18], 98.4%. Further, the growth in [19] was 99%; in [20], 110%.
As to `COC(=O)c1c2c(c(C)[n+]([O-])c1C)C(=O)C(NCc1ccc(Cl)cc1)=CC2=O`, the growth in test [1] was 86.6%; in test [2], 28.7%; in test [3] it was -75.4% (active); in [4], 48.7%; in [5], 86.6%; in test [6], 76.8%. Besides, the growth in test [7] is 87.6%; in [8], 85.3%; in test [9], 17.8%; in test [10] it was 39.6%; in [11], 39.6%; in [12], 9.34% (active). For the same molecule, the growth was 131% in test [13]; 84.4% in [14]; 57.2% in test [15]; 33.5% in test [16]; 29.9% in test [17]; 6.15% (active) in test [18]. Further, the growth is 45.8% in [19] and 95.7% in test [20].
Regarding `O=C(Cn1c(=O)sc2ccccc21)NNS(=O)(=O)c1ccccc1[N+](=O)[O-]`, the growth in [1] was 105%; in test [2] it was 98.9%; in [3] it was 99.9%; in test [4], 104%; in test [5], 119%; in test [6], 97%. Further, the growth in test [7] was 103%; in [8], 99%; in test [9] it was 99.7%; in test [10], 99.4%; in test [11] it was 103%; in test [12] it was 99.3%. In addition, the growth was 83.3% in [13]; 103% in test [14]; 97.9% in [15]; 96.2% in [16]; 101% in test [17]; 98.8% in test [18]. The figures for the growth in test [19] and in test [20] were 96.4% and 104%, respectively.
With `O=C(Nc1cccc([N+](=O)[O-])c1)c1cc2ccccc2cc1O`, the growth in [1] is 10.6%; in [2], -9.38% (active); in [3], -23.3% (active); in test [4], -43% (active); in test [5], 5.31% (active); in [6] it was 18.3%. For the same molecule, the growth in test [7] is -9.62% (active); in test [8], 4.44% (active); in [9], -10.1% (active); in test [10], 19%; in test [11], 12.8%; in test [12], 13.4%. In addition, the growth was 6.46% (active) in test [13]; 25.8% in test [14]; 6.12% (active) in test [15]; 0.633% (active) in [16]; -53.6% (active) in test [17]; 18.8% in test [18]. In addition, the growth is 10% in test [19] and 28.1% in [20].
As to `Cc1ccc(Cc2cnc(NC(=O)c3cc(Br)cs3)s2)cc1`, the growth in test [1] is 84.9%; in [2] it was 15%; in test [3], 56.5%; in test [4] it was 70.9%; in [5], 71.4%; in test [6] it was 71.7%. The growth was 43.8% in [7]; 66.4% in [8]; 79.5% in test [9]; 30.4% in test [10]; 24.4% in test [11]; 16.3% in [12]. The growth in [13] is 64.5%; in test [14] it was 54%; in test [15], 46.9%; in test [16] it was 46.4%; in [17], 46%; in test [18], 44.7%. For the same molecule, the growth in test [19] was 54.6%; in [20], 61.7%.
As to `COc1ccc(-c2ccc3cnc4sc(-c5ccc(OC)cc5)nc4c3n2)cc1`, the growth was 107% in test [1]; 96.6% in test [2]; 111% in [3]; 89.6% in test [4]; 107% in test [5]; 95.4% in [6]. The growth in test [7] was 100%; in test [8], 91.5%; in test [9] it was 106%; in [10], 115%; in test [11], 97.6%; in [12], 100%. In addition, the growth in test [13] is 85.8%; in [14], 98.4%; in test [15], 94.4%; in [16], 70.3%; in test [17], 85.2%; in [18], 98.8%. Also, the results for the growth in test [19] and in [20] were 87% and 107%, respectively.

The values are drawn from PubChem BioAssay (NCI).
